The campaign covered roughly 340,000 compounds. About 530 (0.16%) were called active. Not shown: some 2% with an inconclusive outcome. The sample holds actives, similar compounds and a random draw of the others, so the mix is not that of the screen. Unmarked numbers belong to inactive results. Rule as the data show it: active = activity change below about -80%; inconclusive = between about -30% and that limit; inactive = weaker than that.
% is scaled to controls: 0 for no effect and ±100 for the full control effect.

This assay in a line: Small Molecules that selectively kill Giardia lamblia: qHTS.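 Also: parasites exposed to compound for two days anaerobically before the ATP read.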 The settings on record: Giardia lamblia trophozoite viability; at 7.66 µM; active compounds read low. An excerpt:
Giardia lamblia is a human pathogen afflicting impoverished nations, and the most common cause of outbreaks of diarrhea in the United States. Giardia has been classified by the CDC as a category B bioterrorism organism. The favored anti giardiasis drugs in the US are metronidazole or tinidazole, compounds that have undesirable side effects. Moreover, increasing resistance to drug regimes and recurrence are a concern. It is thus clear that alternative drug treatments are needed.
In a collaboration between the University of Maryland, College Park and the NIH Chemical Genomics Center, a bioluminescence Giardia viability assay based on the trophozoites' ATP content was developed. This assay is suitable for high throughput screening, and miniaturized the assay for compound screening in 1536-well plates. The goal of the project is to screen the Molecular Libraries Small Molecule Repository (MLSMR) for compounds that selectively kill Giardia trophozoites.
NIH Chemical Genomics Center [NCGC]
NIH Molecular Libraries Probe Centers Network [MLPCN]
Assay Submitter (PI): Osnat Herzberg, University of Maryland, College Park, MD.
1. Dispense 2 ul/well media
2. Dispense 23 nl/well compounds
3. Dispense 4 ul/well Giardia trophozoites at a concentration of 100 cells/well
4. Incubate 48 hrs at 37 deg C anaerobically
5. Dispense 4 ul/well ATPLite 1-Step Luminescence assay kit
6. Incubate 15-30 min at room temperature
7. Read luminescence signal on ViewLux plate reader
Consider `CN(c1ccccc1)c1ccc([N+](=O)[O-])c2nonc12`, for which the activity change was -83.4% (active).
`CCN(CC)c1ccc([N+](=O)[O-])c2cccnc12`: the activity change was -13.7%.
With `CO[C@H]1[C@@H](O)[C@@H](C)O[C@H](O[C@H]2[C@H](Oc3cccc4c(O)c5c(=O)oc6ccc(C)c7c(=O)oc(c34)c5c67)O[C@H](C)[C@H](O)[C@@H]2O)[C@@H]1O`, the activity change was 0.803%.
As to `O=P1(Oc2ccccc2)CC(O)C(O)C(COCc2ccccc2)O1` (stereo not given), the activity change is 11%.
Regarding `COc1cc([C@@H]2c3cc4c(cc3[C@H](OC(C)=O)[C@H]3COC(=O)[C@H]23)OCO4)cc(OC)c1OC`, the activity change is -7.09%.

(Values after PubChem BioAssay AID540267 (National Center for Advancing Translational Sciences (NCATS), 2011).)
